Experimental data published in PubChem BioAssay AID624137 (Broad Institute, 2012).
Among all 31,000 compounds or so, about 360 (1.2%) were called active. How the calls were made is not given here. The sample as a whole holds a higher share of actives than the screen did.
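Further: a binder raises fluorescence above local background on the spot.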

What follows are molecules tested against DNA-binding protein inhibitor ID-4 (Homo sapiens) (UniProt P47928) (assay: PubChem AID 624137). Conditions: small molecule microarray, Flag-ID4 binding, fluorescence F/B.
Chain of DNA-binding protein inhibitor ID-4 (Homo sapiens) (P47928 whole entry, looked up): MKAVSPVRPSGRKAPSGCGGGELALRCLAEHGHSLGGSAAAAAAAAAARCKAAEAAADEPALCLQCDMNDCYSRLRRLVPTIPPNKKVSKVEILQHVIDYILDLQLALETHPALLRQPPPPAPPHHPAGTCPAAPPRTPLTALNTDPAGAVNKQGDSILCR
For `CCCN(C)C[C@@H]1Oc2ncc(-c3ccccc3F)cc2C(=O)N([C@@H](C)CO)C[C@@H]1C`, the outcome was “inactive”.
In the case of `Cc1ccccc1NS(=O)(=O)c1cccc(C(=O)Nc2ccccc2[N+](=O)[O-])c1`, the outcome is reported as “inactive”.
With `O=C(CSc1nnnn1-c1ccccc1)Nc1ccccc1C(=O)c1ccccc1` the outcome was “inactive”.
`CCCC#Cc1ccc2c(c1)O[C@@H](CN(C)S(=O)(=O)c1cccc(OC)c1)[C@H](C)CN([C@@H](C)CO)S2(=O)=O` was tested, and the outcome was “inactive”.
With `CC(C)NC(=O)N(C)C[C@H]1Oc2cc(-c3cncnc3)ccc2S(=O)(=O)N([C@@H](C)CO)C[C@H]1C` the outcome was “inactive”.
`CCC(=O)N[C@H]1CC[C@@H](CC(=O)NCc2cc(F)cc(F)c2)O[C@@H]1CO` was tested, and the outcome was “inactive”.
`C[C@@H]1CCCCO[C@@H](CN(C)C(=O)c2ccccc2)[C@H](C)CN([C@@H](C)CO)C(=O)c2cc(NS(C)(=O)=O)ccc2O1` was tested, and the outcome was “inactive”.
For `O=C(C[C@@H]1C=C[C@@H](NC(=O)C2CCC2)[C@H](CO)O1)NCC1CC1`, the outcome was “inactive”.
For `C[C@@H]1CN([C@H](C)CO)C(=O)c2cc(-c3ccccc3F)cnc2O[C@H]1CN(C)C(=O)CN(C)C`, the outcome was “inactive”.
For `C[C@H](CO)N1C[C@H](C)[C@@H](CN(C)Cc2cccnc2)Oc2ncc(/C=C/c3ccccc3)cc2C1=O`, the outcome was “inactive”.
For `CNC[C@@H]1Oc2cc(C#CC3CCCC3)ccc2S(=O)(=O)N([C@@H](C)CO)C[C@@H]1C`, the outcome was “inactive”.
In the case of `C[C@H]1CN([C@@H](C)CO)S(=O)(=O)c2ccc(-c3ccccc3F)cc2O[C@H]1CN(C)C(=O)C1CC1`, the outcome is reported as “inactive”.
In the case of `C/C=C/c1ccc2c(c1)O[C@@H](CN(C)CC1CCOCC1)[C@@H](C)CN([C@H](C)CO)S2(=O)=O`, the outcome is reported as “inactive”.
For `C[C@@H]1CN([C@@H](C)CO)C(=O)Cc2cc(NC(=O)CCC(F)(F)F)ccc2O[C@@H]1CN(C)C(=O)Nc1cccc2ccccc12`, the outcome was “inactive”.
With `CC(=O)N(C)C[C@H]1Oc2ncc(-c3cccc(F)c3)cc2C(=O)N([C@@H](C)CO)C[C@H]1C` the outcome was “inactive”.
For `C[C@@H]1CN([C@H](C)CO)C(=O)c2ccccc2-c2ccccc2CO[C@@H]1CN(C)S(=O)(=O)CC(F)(F)F`, the outcome was “inactive”.
In the case of `COc1cccc(-c2cnc3c(c2)C(=O)N([C@@H](C)CO)C[C@@H](C)[C@@H](CN(C)Cc2ccc(C(=O)O)cc2)O3)c1`, the outcome is reported as “inactive”.
In the case of `C[C@@H]1CN([C@@H](C)CO)C(=O)Cc2cc(NC(=O)Cc3cn(C)c4ccccc34)ccc2O[C@H]1CN(C)Cc1ccc(C(=O)O)cc1`, the outcome is reported as “inactive”.
For `CN(C)c1ccc(NC(=O)CN(C)S(=O)(=O)c2ccc(Br)cc2)cc1`, the outcome was “inactive”.
For `CC(=O)Nc1sccc1C(=O)NCc1ccco1`, the outcome was “inactive”.
With `COCC(=O)N[C@H]1C=C[C@H](CC(=O)N2CCCCC2)O[C@H]1CO` the outcome was “inactive”.
